Reference: PubChem BioAssay (NCATS)
Results filed as inconclusive are left out. Active and inactive are the calls of the source. Unless noted, calls follow the shape of the dose curve; as a rule, active = well fitted curve in either direction with a large enough effect (not every such curve was filed as active); inconclusive = small, poorly fitted or top-dose-only effect, or another doubt; inactive = flat fitted curve, though single readings scatter.

Legend:
[1] = molecular target: Lysosomal acid glucosylceramidase (Homo sapiens) (UniProt P04062); assay: Glucocerebrosidase-p2 (AID 348; in the data active = potency below about 10 µM; also: potency is read from the fitted curve at half-maximal effect); settings: purified GBA, blue fluorogenic substrate, 40 min
Outline: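 Normal human glucocerebrosidase (0.2 nM) with blue fluorogenic substrate (80 uM final) in citrate/phosphate pH 5.9 with 10mM sodium taurocholate, 0.01% tween-20; 40 min RT, NaOH/glycine stop; fluorescence Ex 365/Em 440; AC50 from a titration from 0.6 nM upwards.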

[2] = AP1 Signaling Pathway (AID 357); settings: ME-180 AP-1-bla reporter, EGF-induced, beta-lactamase ratio, 5 h; at 7.69 µM (top of the series) unless noted;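 also: ME-180 reporter cells stimulated with EGF at its EC50 level; % is scaled to controls: 0 for no effect and ±100 for the full control effect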
Outline: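 First, ME-180 AP-1-bla cells were cultured overnight at 37 °C in low-serum Opti-MEM. Next, titrated compounds with EC50 EGF were incubated 5 hours. Finally, CCF4 was added for 2.5 hours and the 460/530 nm ratio recorded.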

[3] = NFAT Signaling Pathway (AID 444); settings: Jurkat NFAT-bla M1, carbachol, beta-lactamase ratio, 5 h; at 7.69 µM (top of the series) unless noted;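 also: carbachol stimulus at about its EC50 of 1 µM final; % is scaled to controls: 0 for no effect and ±100 for the full control effect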
Outline: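 Read-out: CCF4 FRET ratio (460 nm/530 nm) after 1 h RT dye loading, used for %activity and AC50 from titration series. Cells: Jurkat NFAT-β-lactamase/M1 line, treated with compound plus 1 uM carbachol for 5 h, 37 °C.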

[4] = Stat Signaling Pathway (AID 446); settings: ME-180 SIE beta-lactamase reporter, IL-6 stimulated, 5 h; at 7.69 µM (top of the series) unless noted;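 also: ME-180 cervical cancer cells given 40 pM IL-6 alongside compound; SIE-controlled beta-lactamase reporter measured as 460/530 nm FRET emission ratio; % is scaled to controls: 0 for no effect and ±100 for the full control effect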
Outline: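 FRET read-out (405 nm excitation, 460/530 nm emission) of a beta-lactamase reporter under a STAT-inducible element in ME-180 cervical carcinoma cells. Cells with compound receive 40 pM IL-6 for 5 h. Values are normalised to AC90 stimulation and AC90 JAK-inhibitor controls.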

[5] = molecular target: Glucocorticoid receptor (Homo sapiens) (UniProt P04150); assay: GR-GFP Redistribution (AID 450;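 active = compounds whose dose series gives a full or clear partial fitted curve of increased nuclear translocation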; also: potency is read from the fitted curve at half-maximal effect); settings: U2OS GR-GFP nuclear translocation, laser cytometry, 2 h
[6] = molecular target: Glucocorticoid receptor (Homo sapiens) (UniProt P04150); assay: GR-EFC Redistribution (AID 451; calls by dose curve; also: potency is read from the fitted curve at half-maximal effect); settings: CHO-K1 GR-EFC translocation, beta-gal luminescence, 2 h
Outline: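 Translocation of GR-ED fusion to nuclear EA restores b-gal, read by luminescence after 1 h room-temperature detection. Engineered CHO-K1 biosensor cells, 1,000/well, exposed 2 h at 37 C to titrations up to 46 uM final.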

[7] = molecular target: Mitogen-activated protein kinase 10 (Mus musculus) (UniProt Q61831); assay: JNK3 AlphaScreen Assay (AID 530); settings: JNK3 lysate, c-Jun phosphorylation; series mostly up to 57.1 µM;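 also: kinase came from lysate of stimulated human HepG2 cells; signal reports phosphorylation of biotinylated GST-cJun 1-79 at Ser73 with 10 µM ATP; % is scaled to controls: 0 for no effect and ±100 for the full control effect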
Outline: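 qHTS titrations with 15 min compound pre-incubation before adding ATP (10 uM final). Read-out: AlphaScreen of Ser73-phosphorylated biotin-GST-cJun using HepG2 lysate JNK3 activated by IL-1β and TNFα.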

[8] = molecular target: Cytochrome P450 3A4 (Homo sapiens) (UniProt P08684); assay: qHTS Assay for Activators of Cytochrome P450 3A4 (AID 885; active = well fitted curve in the direction sought with a large enough effect; an effect the other way counts as inactive or inconclusive; also: nearly all actives have a fitted effect of over 65% in size); settings: recombinant CYP3A4, Luciferin-PPXE luminescence, 60 min; series mostly up to 57.1 µM
Outline: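 Luminescent readout of luciferin formed from 25 uM Luciferin-PPXE (KM level) by 20 nM CYP3A4 in 200 mM KPO4, with 60 min NADPH-driven reaction at room temperature after 10 min compound exposure. Ketoconazole (57 uM) defined 100% inhibition.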

[9] = Primary qHTS for small molecule stabilizers of the endoplasmic reticulum resident proteome: Secreted ER Calcium Modulated Protein (SERCaMP) assay (AID 1508630; active = well fitted curve in the direction sought with a large enough effect; an effect the other way counts as inactive or inconclusive; also: % is scaled to controls: 0 for no effect and ±100 for the full control effect); settings: SH-SY5Y GLuc-SERCaMP (Gaussia luciferase released on ER calcium loss) secretion, thapsigargin, luminescence; series mostly up to 38.4 µM
Outline: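 The SH-SY5Y reporter protocol was run at 3 concentrations up to 38.3 uM (primary) or 11 concentrations (follow-up): 16 h compound, 100 nM thapsigargin for 4 h, then extracellular luciferase luminescence.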

[10] = molecular target: 3',5'-cyclic-AMP phosphodiesterase 4B (Homo sapiens) (UniProt Q07343); assay: qHTS Assay for Inhibitors of PDE-IV (AID 607; active = well fitted activation curve with a large enough effect in the main read-out, with a control signal flat, not every such curve was filed as active; also: % of control where 0% means no effect); settings: HEK293 ACTOne CNG channel cells, membrane potential fluorescence; series mostly up to 22.9 µM
Outline: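 Cell-based read-out of cAMP via a modified cyclic nucleotide-gated channel and membrane potential dye (535/590 nm) in HEK293 cells expressing PDE4 endogenously. Compounds tested up to 22.9 uM final; 100 uM RO 20-1724 reference.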

[11] = qHTS Assay for Identification of Small Molecule Agonists for Hypoxia Response Element Signaling Pathway (AID 914; active = well fitted activation curve with a large enough effect in the signal ratio, with a control signal flat, not every such curve was filed as active; the % refers to the signal ratio; also: % of control where 0% means no effect); settings: ME-180 (cervical carcinoma) HRE-bla reporter, beta-lactamase ratio, CoCl2, 17 h; activation: stronger effect = higher value
Outline: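 Cells were plated overnight, pin-dosed with compound in a titration series, co-stimulated with EC50 CoCl2 and incubated 17 hours at 37 degrees Celsius. CCF4 substrate was then loaded, and AC50 values came from the 460nm/530nm ratio.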

Chain of Cytochrome P450 3A4 (Homo sapiens) (P08684 whole entry, looked up): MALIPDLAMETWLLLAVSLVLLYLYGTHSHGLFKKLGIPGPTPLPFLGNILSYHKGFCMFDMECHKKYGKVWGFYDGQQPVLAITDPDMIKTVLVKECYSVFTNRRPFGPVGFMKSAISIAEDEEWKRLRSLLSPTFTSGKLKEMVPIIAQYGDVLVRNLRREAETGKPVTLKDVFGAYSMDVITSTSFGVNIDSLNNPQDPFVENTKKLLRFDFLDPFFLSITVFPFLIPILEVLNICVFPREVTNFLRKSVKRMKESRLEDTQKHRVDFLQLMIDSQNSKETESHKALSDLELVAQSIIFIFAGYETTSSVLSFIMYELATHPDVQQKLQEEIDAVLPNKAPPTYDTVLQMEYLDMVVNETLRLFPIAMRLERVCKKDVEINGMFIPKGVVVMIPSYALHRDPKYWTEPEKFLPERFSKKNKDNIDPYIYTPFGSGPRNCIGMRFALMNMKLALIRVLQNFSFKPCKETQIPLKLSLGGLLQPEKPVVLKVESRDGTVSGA
Chain of Glucocorticoid receptor (Homo sapiens) (P04150 whole entry, looked up, the tested form may be a part): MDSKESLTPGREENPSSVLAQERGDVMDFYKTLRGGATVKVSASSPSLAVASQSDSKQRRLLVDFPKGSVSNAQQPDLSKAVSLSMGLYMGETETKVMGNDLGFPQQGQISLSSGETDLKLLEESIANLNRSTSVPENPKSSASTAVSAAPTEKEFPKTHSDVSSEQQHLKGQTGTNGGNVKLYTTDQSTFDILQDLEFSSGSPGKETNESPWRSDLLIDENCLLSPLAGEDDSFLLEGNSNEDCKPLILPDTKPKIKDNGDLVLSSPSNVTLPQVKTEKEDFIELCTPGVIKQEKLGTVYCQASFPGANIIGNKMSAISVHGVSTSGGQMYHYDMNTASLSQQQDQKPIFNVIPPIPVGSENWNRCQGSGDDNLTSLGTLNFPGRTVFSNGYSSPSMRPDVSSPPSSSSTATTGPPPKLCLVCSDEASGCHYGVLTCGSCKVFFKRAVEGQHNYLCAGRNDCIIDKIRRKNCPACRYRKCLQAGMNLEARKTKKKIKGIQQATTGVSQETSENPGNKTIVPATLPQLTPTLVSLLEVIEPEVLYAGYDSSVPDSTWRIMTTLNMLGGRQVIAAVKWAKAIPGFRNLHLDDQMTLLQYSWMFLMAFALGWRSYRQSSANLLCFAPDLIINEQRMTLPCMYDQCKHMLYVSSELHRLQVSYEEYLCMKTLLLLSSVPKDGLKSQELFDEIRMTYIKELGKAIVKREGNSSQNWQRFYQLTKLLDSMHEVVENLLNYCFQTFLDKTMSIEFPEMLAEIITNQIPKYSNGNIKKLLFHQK
Chain of 3',5'-cyclic-AMP phosphodiesterase 4B (Homo sapiens) (Q07343 whole entry, looked up): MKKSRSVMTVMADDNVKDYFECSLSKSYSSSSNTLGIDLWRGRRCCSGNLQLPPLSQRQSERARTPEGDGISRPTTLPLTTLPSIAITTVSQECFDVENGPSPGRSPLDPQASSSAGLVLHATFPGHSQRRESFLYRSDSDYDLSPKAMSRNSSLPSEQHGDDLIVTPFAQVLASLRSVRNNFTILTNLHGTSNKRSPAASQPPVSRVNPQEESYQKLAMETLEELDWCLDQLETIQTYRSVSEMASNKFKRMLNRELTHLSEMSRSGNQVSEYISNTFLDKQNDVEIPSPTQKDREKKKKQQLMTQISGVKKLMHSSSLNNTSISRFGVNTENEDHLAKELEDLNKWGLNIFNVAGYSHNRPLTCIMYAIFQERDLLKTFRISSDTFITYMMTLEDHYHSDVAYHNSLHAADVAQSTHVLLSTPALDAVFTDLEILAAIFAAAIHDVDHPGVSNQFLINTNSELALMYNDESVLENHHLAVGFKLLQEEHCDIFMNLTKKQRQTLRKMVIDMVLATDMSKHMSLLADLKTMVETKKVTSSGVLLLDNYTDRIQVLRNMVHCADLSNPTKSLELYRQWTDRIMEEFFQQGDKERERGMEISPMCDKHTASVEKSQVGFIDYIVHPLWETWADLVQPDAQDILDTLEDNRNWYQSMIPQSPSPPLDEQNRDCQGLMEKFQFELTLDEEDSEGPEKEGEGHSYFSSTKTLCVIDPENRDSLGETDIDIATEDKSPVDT
Chain of Lysosomal acid glucosylceramidase (Homo sapiens) (P04062 whole entry, looked up): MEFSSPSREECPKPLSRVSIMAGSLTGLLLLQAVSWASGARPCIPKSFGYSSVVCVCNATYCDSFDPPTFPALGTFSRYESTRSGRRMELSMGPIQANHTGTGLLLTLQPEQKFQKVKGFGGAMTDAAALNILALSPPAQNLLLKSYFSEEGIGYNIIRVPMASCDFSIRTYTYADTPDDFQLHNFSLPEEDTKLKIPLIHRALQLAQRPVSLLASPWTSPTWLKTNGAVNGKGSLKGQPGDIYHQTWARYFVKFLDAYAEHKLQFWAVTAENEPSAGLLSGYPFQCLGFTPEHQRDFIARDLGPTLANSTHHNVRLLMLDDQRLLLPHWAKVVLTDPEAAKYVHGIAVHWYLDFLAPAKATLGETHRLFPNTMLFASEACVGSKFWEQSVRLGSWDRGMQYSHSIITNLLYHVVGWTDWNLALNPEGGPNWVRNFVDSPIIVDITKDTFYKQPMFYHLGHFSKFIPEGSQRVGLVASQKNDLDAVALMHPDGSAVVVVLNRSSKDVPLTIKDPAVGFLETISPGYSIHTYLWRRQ

O=c1c(-c2cccc(Cl)c2)nc2cncnc2n1Cc1ccc(F)cc1
inactive: Potency [1] > 11.4 µM | activity change, negative = inhibition [2] -7.68% | activity change, negative = inhibition [3] -0.975% | activity, negative = inhibition [4] -5.55% | Potency [5] > 9.22 µM | Potency [6] > 46 µM | Potency [7] | Potency [8] | outcome [9]

COc1ccc(C(=O)N2CCC3(CCCN(c4ccccn4)C3)CC2)cc1
inactive: Potency [1] > 11.4 µM | activity change, negative = inhibition [2] -4.8% | activity change, negative = inhibition [3] -8.78% | activity, negative = inhibition [4] -3.02% | Potency [6] > 46 µM | Potency [7] | Potency [10] | outcome [9]

COc1ccc(-c2nc3cnc(OC)nc3n(C3CC3)c2=O)cc1
inactive: Potency [1] > 11.4 µM | activity change, negative = inhibition [2] -14.2% | activity change, negative = inhibition [3] -0.173% | activity, negative = inhibition [4] 2.68% | Potency [5] > 9.22 µM | Potency [6] > 46 µM | Potency [7] | Potency [10] | Potency [8] | outcome [9]

CC(=O)N1CCC2(CC1)CCN(c1cccc(-c3ccccc3)c1)CC2
inactive: Potency [1] > 11.4 µM | activity change, negative = inhibition [2] -13.2% | activity change, negative = inhibition [3] 16.7% | activity, negative = inhibition [4] 18.6% | Potency [6] > 46 µM | Potency [7] | Potency [10] | outcome [9]

COCCn1c(=O)c(-c2ccc(OC)cc2)nc2cnc(Oc3ccc(OC)cc3)nc21
inactive: Potency [1] > 11.4 µM | activity change, negative = inhibition [2] -20.1% | activity change, negative = inhibition [3] 18% | activity, negative = inhibition [4] -7.21% | Potency [5] > 9.22 µM | Potency [6] > 46 µM | Potency [7] | Potency [10] | outcome [9]

COc1ccccc1CCn1c(=O)c(C)nc2cncnc21
inactive: Potency [1] > 11.4 µM | activity change, negative = inhibition [2] -13.2% | activity change, negative = inhibition [3] 6.15% | activity, negative = inhibition [4] -13.1% | Potency [5] > 9.22 µM | Potency [6] > 46 µM | Potency [7] | Potency [10] | outcome [9]

O=C(c1ccco1)N1CCC2(CCCN(c3ncccn3)C2)CC1
inactive: Potency [1] > 11.4 µM | activity change, negative = inhibition [2] 3.88% | activity change, negative = inhibition [3] -1.96% | activity, negative = inhibition [4] -7% | Potency [6] > 46 µM | Potency [7] | Potency [10] | outcome [9]

COCCn1c(=O)cnc2cnc(OCc3ccccc3)nc21
inactive: Potency [1] > 11.4 µM | activity change, negative = inhibition [2] -3.32% | activity change, negative = inhibition [3] -3.92% | activity, negative = inhibition [4] 3.06% | Potency [5] > 9.22 µM | Potency [6] > 46 µM | Potency [7] | Potency [10] | Potency [8] | outcome [9]

Cc1noc(C)c1C(=O)N1CCC2(CCCN(c3ncccn3)C2)CC1
inactive: Potency [1] > 11.4 µM | activity change, negative = inhibition [2] -6.23% | activity change, negative = inhibition [3] 7.66% | activity, negative = inhibition [4] -4.43% | Potency [6] > 46 µM | Potency [7] | Potency [10] | outcome [9]

COc1cccc(Cn2c(=O)c(-c3cc(F)cc(F)c3)nc3cnc(OC)nc32)c1
inactive: Potency [1] > 11.4 µM | activity change, negative = inhibition [2] -16.9% | activity change, negative = inhibition [3] -18.1% | activity, negative = inhibition [4] -4.81% | Potency [5] > 9.22 µM | Potency [6] > 46 µM | Potency [7] | Potency [10] | outcome [9]

COc1ccc(NC(=O)N2CC3(CCN(C(=O)c4cccc(F)c4)CC3)C2)cc1
inactive: Potency [1] > 11.4 µM | activity change, negative = inhibition [2] -7.57% | activity change, negative = inhibition [3] -1.23% | activity, negative = inhibition [4] 0.388% | Potency [6] > 46 µM | Potency [7] | Potency [10] | outcome [9]

O=c1c(-c2ccc(Cl)cc2)nc2cncnc2n1Cc1ccccc1
inactive: Potency [1] > 11.4 µM | activity change, negative = inhibition [2] -10.4% | activity change, negative = inhibition [3] -17% | activity, negative = inhibition [4] -3.39% | Potency [5] > 9.22 µM | Potency [6] > 46 µM | Potency [7] | Potency [10] | Potency [8] | activation [11] -4.75% | outcome [9]

COc1ccc(C(=O)N2CCC3(CC2)CCN(c2cccc(-c4ccccc4)c2)CC3)cc1
inactive: Potency [1] > 11.4 µM | activity change, negative = inhibition [2] 10.6% | activity change, negative = inhibition [3] -6.4% | activity, negative = inhibition [4] -19% | Potency [6] > 46 µM | Potency [7] | Potency [10] | outcome [9]
